# Reference: PubChem BioAssay
# “And” between values parts separate entries of the source, which are not always exact repeats. Equal values may be shown once. The source made the active and inactive calls. Unless noted, no stated cut-off is given here; in the data, active means inhibition above about 80%; inactive means the rest.
# Assays:
# [1] = P. berghei load reduction in hepatocytes – cell-based, HepG2, luciferase luminescence, HepG2 viability, primary screen (AID 624349; in the data active means parasite load remaining mostly below about 12%, no sharp cut-off; inactive means mostly above about 10%;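 further: 100% = mean of DMSO negative control wells on the same plate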); conditions: P. berghei liver stage in HepG2, luciferase luminescence, concentration not given here; parasite load remaining: stronger effect = lower value; viability: measured here: HepG2 viability without parasites
# [2] = tested on: Hepatitis C virus NS3 helicase; assay: blockers of NS3h binding to ssDNA – biochemical, fluorescence polarization, LOPAC1280 library, primary screen (AID 687035; in the data active means inhibition above about 37%); conditions: Purified HCV NS3 helicase, Cy5-dT15 ssDNA binding fluorescence polarization; stronger effect = higher value; concentration not given here
# [3] = compounds altering Cy5-DNA-NS3h complex signal – biochemical, LOPAC1280, artefact control for HCV NS3 helicase inhibitor project (AID 687037; call rule not given here); conditions: Cy5-DNA-NS3h complex fluorescence interference counterscreen
# [4] = viability loss with induced miR-34 in A549 – imaging, A549 dox-inducible miR-34, nuclei and caspase counts, primary screen (AID 1347080;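 active means compounds whose cell count with miR-34 switched on is under 0.7 times the count with it off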); conditions: A549 miR-34 inducible, Hoechst nuclei count, 48 h
# [5] = blockers of cellular phospholipid synthesis – cell-based, LOPAC library, screen 4, primary screen (AID 1347384; call rule not given here); conditions: animal cells, phospholipid biosynthesis inhibition screen; at 10 µM
# [6] = target: Mitogen-activated protein kinase 7 (Homo sapiens) (UniProt Q13164); assay: Gal4-ERK5 driven luciferase induction – cell-based, HTS, primary screen (AID 1508626;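 active means luciferase signal above three times the same-plate solvent-only control wells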;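 further: luciferase driven by Gal4-ERK5 fusion binding five Gal4 sites before minimal TATA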); conditions: HeLa Gal4-ERK5 transactivation, 18 h, at 5 µM, stronger effect = higher value
# Chain of Mitogen-activated protein kinase 7 (Homo sapiens) (Q13164 whole entry, looked up, the tested form may be a part): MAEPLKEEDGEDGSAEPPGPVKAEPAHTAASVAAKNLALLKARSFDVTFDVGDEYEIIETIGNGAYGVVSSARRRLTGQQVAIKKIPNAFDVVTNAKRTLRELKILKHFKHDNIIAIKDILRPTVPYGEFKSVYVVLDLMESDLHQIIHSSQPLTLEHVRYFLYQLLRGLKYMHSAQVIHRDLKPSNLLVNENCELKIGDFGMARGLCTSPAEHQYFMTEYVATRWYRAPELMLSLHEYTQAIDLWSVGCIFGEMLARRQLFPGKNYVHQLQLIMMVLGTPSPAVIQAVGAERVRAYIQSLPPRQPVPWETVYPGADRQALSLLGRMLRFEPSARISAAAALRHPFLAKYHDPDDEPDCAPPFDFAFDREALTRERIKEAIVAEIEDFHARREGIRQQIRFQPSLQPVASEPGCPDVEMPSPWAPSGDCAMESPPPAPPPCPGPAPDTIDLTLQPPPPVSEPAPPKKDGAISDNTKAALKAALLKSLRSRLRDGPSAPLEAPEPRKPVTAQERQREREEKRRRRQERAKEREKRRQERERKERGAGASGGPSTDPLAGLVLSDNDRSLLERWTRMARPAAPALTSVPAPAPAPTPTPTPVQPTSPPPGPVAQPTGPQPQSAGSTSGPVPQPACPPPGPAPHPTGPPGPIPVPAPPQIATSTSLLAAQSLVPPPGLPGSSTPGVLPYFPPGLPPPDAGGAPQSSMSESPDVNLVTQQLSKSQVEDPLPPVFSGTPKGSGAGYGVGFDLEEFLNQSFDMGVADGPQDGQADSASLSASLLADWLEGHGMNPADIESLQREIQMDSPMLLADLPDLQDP
# [7] = galactose survival enhancers in mitochondrial complex I cybrids – cell-based, galactose medium, ATP luminescence, primary screen (AID 1645843;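 active means z-score of at least 1.8 in each of two replicates, scored against plate mean and spread of sample wells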;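 further: positive z means more ATP and so rescue of galactose-driven cybrid death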); conditions: complex I mutant cybrid cells, 72 h, stronger effect = higher value
# [8] = MELAS cybrid and Rieske KO viability enhancers – cell-based, MELAS cybrids, Rieske KO mouse fibroblasts, CellTiter-Glo, primary screen (AID 1508586;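 active means mean z-score across replicates of 1.96 or higher in either the MELAS or the Rieske mutant cell line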;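 further: z relative to plate mean and SD of compound and empty wells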); conditions: low glucose
# [9] = target: NAD(+) hydrolase SARM1 (Homo sapiens) (UniProt Q6SZW1); assay: blocking NAD cleavage by SARM1 SAM-TIR – cell lysate, NAD-Glo luminescence (AID 1508614;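 active means compound whose remaining NAD level is above about 45 nM, limit read from the data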); conditions: SAM-TIR HEK293T lysate NADase, at 1 µM, stronger effect = higher value
# Chain of NAD(+) hydrolase SARM1 (Homo sapiens) (Q6SZW1 whole entry, looked up): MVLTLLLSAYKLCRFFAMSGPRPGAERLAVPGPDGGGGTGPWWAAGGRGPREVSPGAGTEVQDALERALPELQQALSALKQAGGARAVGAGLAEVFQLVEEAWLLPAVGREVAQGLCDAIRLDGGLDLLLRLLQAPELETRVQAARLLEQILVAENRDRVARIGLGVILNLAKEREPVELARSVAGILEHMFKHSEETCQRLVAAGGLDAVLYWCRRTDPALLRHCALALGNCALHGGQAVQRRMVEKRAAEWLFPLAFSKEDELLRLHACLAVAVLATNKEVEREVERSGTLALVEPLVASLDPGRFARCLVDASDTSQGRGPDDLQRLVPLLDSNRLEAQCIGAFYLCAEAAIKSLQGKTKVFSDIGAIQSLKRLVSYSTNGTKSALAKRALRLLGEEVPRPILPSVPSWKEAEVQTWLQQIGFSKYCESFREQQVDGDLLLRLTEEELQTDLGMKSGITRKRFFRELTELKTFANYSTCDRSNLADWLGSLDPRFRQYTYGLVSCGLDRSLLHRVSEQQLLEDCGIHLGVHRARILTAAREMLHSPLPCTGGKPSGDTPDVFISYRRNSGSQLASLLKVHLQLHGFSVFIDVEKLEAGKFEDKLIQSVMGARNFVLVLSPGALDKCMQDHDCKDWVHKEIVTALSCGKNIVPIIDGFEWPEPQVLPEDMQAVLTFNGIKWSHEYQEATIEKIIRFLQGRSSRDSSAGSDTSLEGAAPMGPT
# [10] = compounds altering circadian rhythm period length – cell-based, LOPAC library, luminescence reporter (AID 2774; call rule not given here;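 further: values are relative to mean of DMSO wells on each plate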); conditions: circadian reporter cells, at 7 µM, actives lie on both sides
# [11] = compounds altering viability of human ES cells (AID 493140; call rule not given here;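 further: cells exposed to compounds for four days before counting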); conditions: human embryonic stem cell survival screen; stronger effect = higher value
# [12] = growth inhibition, single agent or in combination, cell-based, chromothripsis tumors, cisplatin or BGB combos (AID 1671449); conditions: LFS_MB_P medulloblastoma cells;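 further: cells exposed for 96 hours; 0% = vehicle DMSO and 100% = killing by high DMSO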
# [13] = growth inhibition, single agent and combos, cell-based, chromothripsis tumors, cisplatin or BGB combos (AID 1671450); conditions: HDN33 neuroblastoma cells, stronger effect = higher value;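 further: cells exposed to compound for four days; 0% = vehicle DMSO and 100% = cell killing by high DMSO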
# [14] = growth inhibition, single agents and combos, ICB984, cell-based, cisplatin or BGB combos, synergistic combos for chromothripsis tumors (AID 1671451; call rule not given here;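 further: cells exposed for 96 hours before readout; 0% = vehicle DMSO and 100% = killing by high DMSO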); conditions: ICB984 medulloblastoma cells, drug combinations, stronger effect = higher value
# [15] = growth inhibition, single agents and combos, LFS_MB_1R, cell-based, cisplatin or BGB combos, synergistic combos for chromothripsis tumors (AID 1671452); conditions: LFS_MB_1R medulloblastoma cells, stronger effect = higher value;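 further: cells exposed for 96 hours before readout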
# [16] = growth inhibition, single agents and combos, HTB85, cell-based, BGB or cisplatin IC20 combos, synergistic combos for chromothripsis tumors (AID 1671453); conditions: HTB85 osteosarcoma cells, drug combinations, stronger effect = higher value;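 further: cells exposed for 96 hours before readout; 0% = vehicle DMSO and 100% = high DMSO killing control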
# [17] = growth inhibition, single agents and combos, CRL2098, cell-based, BGB or cisplatin IC20 combos, synergistic combos for chromothripsis tumors (AID 1671454); conditions: CRL2098 osteosarcoma cells, drug combinations, stronger effect = higher value;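 further: cells exposed for 96 h before readout; 0% = vehicle DMSO and 100% = killing by high DMSO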
# [18] = growth inhibition, single agents and combos, HD-MB03, cell-based, BGB or cisplatin IC20 combos, synergistic combos for chromothripsis tumors (AID 1671455; in the data active means inhibition above about 83%;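 further: 0% = vehicle DMSO and 100% = high DMSO as cytotoxic control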); conditions: HD-MB03 medulloblastoma cells, stronger effect = higher value
# [19] = growth inhibition, single agents and combos, UWB1.289, cell-based, BGB or cisplatin combos, synergistic combos for chromothripsis tumors (AID 1671456); conditions: UWB1.289 ovarian carcinoma cells, stronger effect = higher value;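 further: cells exposed to compound for four days; 0% = vehicle DMSO and 100% = killing by high DMSO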
# [20] = growth inhibition, single agents and combos, LFS_MB_2R, cell-based, cisplatin combos, synergistic combos for chromothripsis tumors (AID 1671457); conditions: LFS_MB_2R medulloblastoma cells, stronger effect = higher value;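 further: cells exposed to compound for four days before readout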
# [21] = growth inhibition, MDA-MB-436, cell-based, BGB or cisplatin combos, synergistic combos for chromothripsis tumors (AID 1671458; call rule not given here;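 further: cells exposed for 96 hours; 0% = vehicle DMSO and 100% = killing by high DMSO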); conditions: MDA-MB-436 breast carcinoma growth inhibition, drug combinations, stronger effect = higher value
# [22] = UWB1.289_BRCA1 ovarian cancer growth, cell-based, BGB or cisplatin combinations (AID 1671459); conditions: UWB1.289 BRCA1 ovarian carcinoma, drug combinations, stronger effect = higher value
# [23] = drug combination toxicity in non-malignant astrocytes – cell-based, BGB or cisplatin IC20 combos, cytotoxicity control for chromothriptic childhood tumor combination screen (AID 1671460); conditions: Human astrocytes, viability inhibition, drug combinations, at 0.5 µM, stronger effect = higher value;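 further: cells exposed to compounds for 96 hours before viability readout; 0% = vehicle and 100% = killing control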
# [24] = BT084 cell growth, single and combined drugs, ICGC_MB145, cisplatin and BGB IC40 combos (AID 1671461); conditions: BT084 medulloblastoma cells, drug combinations, stronger effect = higher value;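 further: cells exposed to drugs for 96 hours; 0% = vehicle DMSO and 100% = high DMSO full killing control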
# [25] = RCMB18 cell growth, single agent and combined, cisplatin and BGB IC40 combos (AID 1671462); conditions: RCMB18 medulloblastoma cells, stronger effect = higher value;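 further: cells exposed to compound for four days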
# [26] = CRL1545 cell growth, single agent and combined, cisplatin and BGB IC20 combos (AID 1671464); conditions: CRL1545 osteosarcoma cells, stronger effect = higher value;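 further: cells exposed to compound for 96 hours before readout; 0% = vehicle DMSO and 100% = high DMSO killing control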
# [27] = stronger effect = lower value, cell number ratio, induced over uninduced
# [28] = measured here: relative caspase fold change +Dox/-Dox
# [29] = measured here: total cells with miR-34 induction, stronger effect = lower value
# [30] = measured here: total cells without miR-34 induction
# [31] = MELAS cybrid survival, CellTiter-Glo 48 h, stronger effect = higher value
# [32] = Rieske KO mouse fibroblast survival, CellTiter-Glo 72 h
# [33] = measured here: combination with BGB IC40, at 0.05 µM
# [34] = measured here: with BGB IC20 combination, at 0.5 µM
# [35] = measured here: with cisplatin IC20 combination, at 0.5 µM
# [36] = measured here: combination with cisplatin, at 0.5 µM
# [37] = measured here: combination with cisplatin, at 5 µM
smiles,measurement,setting,value
N[C@@H](Cn1ccc(=O)c(O)c1)C(=O)O,parasite load remaining,[1],61.9% (inactive)
same,viability,[1],117%
same,inhibition,[2],-3% (inactive)
same,fluorescence ratio (interference),[3],1 (inactive)
same,fold change,[4]; [27],1.03 (inactive) and 0.872 (inactive)
same,fold change,[4]; [28],1.54 and 1.46
same,cell count,[4]; [29],10200 and 9120
same,cell count,[4]; [30],9910 and 10400
same,outcome,[5],inactive
same,luciferase signal,[6],68 AU (inactive)
same,z-score,[7],0.455 (inactive)
CC[C@H](C)[C@H]1O[C@]2(CC[C@@H]1C)C[C@@H]1C[C@@H](C/C=C(\C)[C@@H](O[C@H]3C[C@H](OC)[C@@H](O[C@H]4C[C@H](OC)[C@@H](O)[C@H](C)O4)[C@H](C)O3)[C@@H](C)/C=C/C=C3\CO[C@@H]4[C@H](O)C(C)=C[C@@H](C(=O)O1)[C@]34O)O2,parasite load remaining,[1],26.5% (inactive) and 28.8% (inactive)
same,viability,[1],44.6% and 96.5%
same,fold change,[4]; [27],0.862 (inactive) and 0.935 (inactive)
same,fold change,[4]; [28],0.479 and 1.24
same,cell count,[4]; [29],6180 and 7180
same,cell count,[4]; [30],7170 and 7680
same,z-score,[8]; [31],-1.97 (inactive) and -0.0039 (inactive)
same,z-score,[8]; [32],0.878 and -0.186
same,remaining NAD,[9],10 nM (inactive)
same,luciferase signal,[6],44 AU (inactive)
same,z-score,[7],-1.77 (inactive)
COc1cc(CNC(=O)CCCCCCC(C)C)ccc1O,period change,[10],0.135 h (inactive)
same,inhibition,[2],-5% (inactive)
same,fluorescence ratio (interference),[3],1 (inactive)
same,fold change,[4]; [27],1.08 (inactive) and 1.04 (inactive)
same,fold change,[4]; [28],0.866 and 1.07
same,cell count,[4]; [29],10600 and 5720
same,cell count,[4]; [30],9840 and 5480
same,outcome,[5],inactive
same,z-score,[7],-0.085 (inactive)
CCCCC[C@H](O)/C=C/[C@@H]1[C@@H](C/C=C\CCCC(=O)O)[C@H](O)C[C@H]1O,survival,[11],98.1 (inactive)
same,fold change,[4]; [27],0.925 (inactive) and 0.811 (inactive) and 0.869 (inactive)
same,fold change,[4]; [28],1.48 and 1.52 and 1.28
same,cell count,[4]; [29],5990 and 4790 and 5310
same,cell count,[4]; [30],6480 and 5900 and 6110
Nc1nc2n[nH]nc2c(=O)[nH]1,survival,[11],1.83 (inactive)
same,parasite load remaining,[1],236% (inactive) and 549% (inactive)
same,viability,[1],41.1% and 96.1%
same,fold change,[4]; [27],0.89 (inactive) and 0.844 (inactive)
same,fold change,[4]; [28],1.24 and 2.05
same,cell count,[4]; [29],3000 and 5470
same,cell count,[4]; [30],3360 and 6490
same,z-score,[8]; [31],-0.244 (inactive) and -0.54 (inactive)
same,z-score,[8]; [32],-0.138 and -0.665
same,inhibition,"[12]; at 0.5 µM, stronger effect = higher value",-21.3% (inactive)
same,inhibition,"[12]; measured here: combination with BGB IC20, at 0.005 µM",-4.53%
same,inhibition,"[12]; measured here: combination with BGB IC40, at 0.005 µM",-37%
same,inhibition,[12]; [33],-34.6%
same,inhibition,"[12]; measured here: combination with cisplatin, at 0.5 µM, stronger effect = higher value",-31.1%
same,inhibition,"[12]; measured here: combination with cisplatin, at 5 µM, stronger effect = higher value",8.39%
same,inhibition,"[13]; BGB combo, at 5 µM",20.7%
same,inhibition,[13]; at 0.5 µM,-10.2% (inactive)
same,inhibition,"[13]; cisplatin combo, at 5 µM",6.45%
same,inhibition,[13]; [34],-12.8%
same,inhibition,[13]; [35],-5.82%
same,inhibition,"[13]; single agent, at 5 µM",42.1%
same,inhibition,"[14]; BGB IC20 combo, at 0.005 µM",-1.82%
same,inhibition,"[14]; BGB IC40 combo, at 0.005 µM",-9.06%
same,inhibition,"[14]; BGB IC40 combo, at 0.05 µM",29.3%
same,inhibition,[14]; at 0.5 µM,-25% (inactive)
same,inhibition,"[14]; cisplatin combo, at 0.05 µM",27.3%
same,inhibition,"[14]; cisplatin combo, at 0.5 µM",-32.9%
same,inhibition,"[14]; cisplatin combo, at 5 µM",-42%
same,inhibition,"[14]; measured here: 5 uM single agent, at 5 µM",-12.8%
same,inhibition,[15]; at 0.5 µM,-9.31% (inactive)
same,inhibition,[15]; [33],-15.8%
same,inhibition,[15]; [36],-8.27%
same,inhibition,[15]; [37],12.9%
same,inhibition,[16]; at 0.5 µM,-22.9% (inactive)
same,inhibition,"[16]; measured here: with BGB IC20, at 0.5 µM",-34.4%
same,inhibition,"[16]; measured here: with BGB IC20, at 5 µM",1.91%
same,inhibition,"[16]; measured here: with cisplatin IC20, at 0.5 µM",-27.1%
same,inhibition,"[16]; measured here: with cisplatin IC20, at 5 µM",-19.1%
same,inhibition,"[16]; single agent, at 5 µM",1.86%
same,inhibition,[17]; at 0.5 µM,-27.1% (inactive)
same,inhibition,"[17]; measured here: combination with BGB at IC20, at 0.5 µM",-20.7%
same,inhibition,"[17]; measured here: combination with cisplatin at IC20, at 0.5 µM",-21.9%
same,inhibition,[18]; at 0.5 µM,19.3% (inactive)
same,inhibition,"[18]; measured here: combo with BGB at IC20, at 0.5 µM",16.1%
same,inhibition,"[18]; measured here: combo with cisplatin at IC20, at 0.5 µM",19.7%
same,inhibition,[19]; at 0.5 µM,32.6% (inactive)
same,inhibition,"[19]; measured here: inhibition with BGB combination, at 0.05 µM",-18.7%
same,inhibition,"[19]; measured here: inhibition with cisplatin combination, at 0.05 µM",7.62%
same,inhibition,[20]; at 0.5 µM,-9.15% (inactive)
same,inhibition,[20]; [36],-13.8%
same,inhibition,[20]; [37],-35.4%
same,inhibition,[21]; at 0.5 µM,-11.4% (inactive)
same,inhibition,"[21]; measured here: BGB combination, at 0.5 µM",-12.2%
same,inhibition,"[21]; measured here: BGB combination, at 5 µM",-5.12%
same,inhibition,"[21]; measured here: cisplatin combination, at 0.5 µM",-17.5%
same,inhibition,"[21]; measured here: cisplatin combination, at 5 µM",11.7%
same,inhibition,"[22]; BGB combination, concentration series, at 5 µM",85.1%
same,inhibition,[22]; at 0.5 µM,38.3% (inactive)
same,inhibition,"[22]; cisplatin combination, concentration series, at 5 µM",92.1%
same,inhibition,[23],3.68% (inactive)
same,inhibition,[23]; measured here: combo with BGB IC20,0.254%
same,inhibition,[23]; measured here: combo with cisplatin IC20,6.71%
same,inhibition,[24]; at 0.5 µM,-32% (inactive)
same,inhibition,"[24]; cisplatin combination, at 0.5 µM",-3.22%
same,inhibition,"[24]; cisplatin combination, at 5 µM",22.6%
same,inhibition,"[24]; measured here: BGB IC40 combination 0.05 uM, at 0.05 µM",-14%
same,inhibition,"[24]; single agent, at 5 µM",6.12%
same,inhibition,[25]; at 0.5 µM,-14.7% (inactive)
same,inhibition,"[25]; cisplatin combo, at 5 µM",33.1%
same,inhibition,"[25]; measured here: BGB IC40 combination, at 0.05 µM",-43.3%
same,inhibition,[25]; [36],3.47%
same,inhibition,"[25]; single agent, at 5 µM",22.1%
same,inhibition,[26]; at 0.5 µM,-20.1% (inactive)
same,inhibition,[26]; [34],-2.71%
same,inhibition,[26]; [35],-31.6%
same,inhibition,"[26]; single agent, at 0.05 µM",-28.1%
same,inhibition,"[26]; single agent, at 5 µM",32.5%
